# tim10-1 inh: growth inhibitors of tim10-1 mutant yeast, primary screen, luminescence, uHTS | inhibition, % at 20 µM | S. cerevisiae tim10-1 ts strain growth, BacTiter-Glo, 24 h | actives 2.2% (n = 330,000);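 active means inhibition of at least 40%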;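 further: mutant grown at 25 °C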
# TIM10 inh: growth inhibitors of isogenic TIM10 control yeast, primary screen, counter-screen for tim10-1 yeast inhibitor project, luminescence, uHTS. S. cerevisiae TIM10 strain growth, BacTiter-Glo luminescence, 24 h. inhibition, % at 10 µM. actives 1.4% (n = 330,000). AID 463195, 2010;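 active means inhibition of 40% or more at the single tested concentration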;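 further: wild-type TIM10 isogenic control strain grown at permissive 25 °C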
# tim23-1 inh: growth inhibitors of tim23-1 mutant yeast, primary screen, luminescence, uHTS; inhibition, % at 20 µM; S. cerevisiae tim23-1 growth, BacTiter-Glo luminescence, 24 h; actives 1.3% (n = 330,000);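 active means growth inhibition of the mutant yeast at or above 50%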;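 further: temperature-sensitive mutant grown at 25 °C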
# Calb FLC: C. albicans growth inhibition with fluconazole, primary screen, CaCi-2 strain, Alamar Blue fluorescence; C. albicans CaCi-2 (fluconazole-resistant clinical isolate) + fluconazole, 48 h; AID 1979, 2009; actives 0.57% (n = 300,000); growth inhibition, % (test concentration not listed);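 active means growth inhibition above about 58% in most replicates, limit read from the data, passing the limit was not always enough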;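 further: all wells also contain fluconazole at 8 µg/ml as a sub-toxic cotreatment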
# PfHsp90 set2: growth inhibition of PfHsp90-expressing yeast, primary screen, antimalarial PfHsp90 inhibitor project, S. cerevisiae, BacTiter-Glo luminescence, single point, set 2. BacTiter-Glo ATP, 48 h; yeast lacking PDR1 and PDR3 efflux regulators. inhibition, % at 9.4 µM. actives 0.32% (n = 310,000). AID 504621, 2011;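 active means every replicate shows inhibition above about 80%, whatever the replicate mean, limit read from the data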
# SKKanGAS inh: S. pyogenes SKKanGAS growth inhibitors in kanamycin, primary screen, streptokinase expression inhibitor project, SKKanGAS strain, BacTiter-Glo luminescence | AID 1662, 2009 | 6 h | inhibition, % at 7.5 µM | actives 1.3% (n = 300,000);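 active means mean replicate score, as percent of positive control median, at least 50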;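 further: strain carries kanamycin resistance gene driven by streptokinase promoter and grows in 40 µg/ml kanamycin; loss of luminescence reflects streptokinase promoter inhibition or plain growth inhibition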
# tim23-1 confirm: tim23-1 mutant yeast growth inhibitors, confirmation, luminescence, single concentration; shares compounds with tim23-1 inh; S. cerevisiae tim23-1 growth, BacTiter-Glo luminescence, 24 h; inhibition, % at 20 µM; actives 83% (n = 4,400);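 active means inhibition above about 39% in either of two replicate wells at 20 µM, limit read from the data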;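 further: temperature-sensitive tim23-1 mutant grown at 25 °C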
# A number is an active result; 0 = inactive; ? = inconclusive; - = no result shown. Most compounds without a hit are left out; they make up all but 4.7% or so of the library.
SMILES,tim10-1 inh,TIM10 inh,tim23-1 inh,Calb FLC,PfHsp90 set2,SKKanGAS inh,tim23-1 confirm
COC(=O)[C@@]1(C)[C@H]2C(=O)N(Cc3ccccc3)C(=O)[C@H]2[C@H]2CN=C(SCc3ccc(Cl)cc3)N21,0,0,51,-,0,-,0
Cn1c(=O)c(C(=O)NCc2ccccc2)c(O)c2ccccc21,0,0,54,0,0,0,0
CC(C)(C)[C@H]1C=C(C(=O)N2CCOCC2)O[C@@H](OCc2ccc(CO)cc2)C1,0,0,93,0,0,0,0
COc1ccc(NC(=S)Nc2ccc(C)c(Cl)c2)cc1OC,0,0,0,?,0,0,-
NC(=O)Cn1ccc(O)c(Cc2ccc(Cl)cc2Cl)c1=O,0,0,0,0,0,0,-
C=CCn1cccc(C(=O)Nc2ccc(OC)cc2)c1=O,0,0,95,0,0,0,0
CCN1CCN(c2cc(-c3ccccc3)nc3cc(-c4cccc(F)c4)nn23)CC1,0,0,52.6,0,0,0,0
COc1ccc([N+](=O)[O-])cc1NS(=O)(=O)c1ccc(C)cc1,0,0,0,0,0,0,-
CCOC(=O)N1CCN(c2nc3ccc(C)cc3n3cnnc23)CC1,0,0,0,0,0,0,-
CC(C)(C)n1nc(Cc2cccc3ccccc23)c2c(N)ncnc21,0,0,62.1,0,0,0,62.4
CC1=NN(c2ccccc2)C(=O)/C1=C/c1cccs1,0,0,56.9,0,0,0,52.1
COc1ccc(C(=O)CC(=O)c2ccccc2O)cc1,0,0,50,0,0,0,52
CCCC(=O)NC(c1ccc(Cl)cc1)c1ccc2cccnc2c1O (stereo not drawn),0,0,60,108,115,58,60
COc1ccc(CCN=C(C)C2=C(O)C(c3ccccc3)OC2=O)cc1OC (stereo not drawn),0,0,0,0,0,0,-
Clc1ccc(OCCn2cnc3ccccc32)c(Cl)c1,0,0,54,0,0,0,0
COc1ccc(/C=C2\SC(=Nc3ccccc3OC)NC2=O)cc1,0,0,53,0,0,0,60
CCN1CCN(c2c(Cl)cccc2NC(=O)c2ccc3c(c2)OCCO3)CC1,0,0,0,0,-,0,-
CC(=O)Nc1ccc(NC(=S)NC(=O)C2CCCC2)cc1,0,0,0,0,0,0,-
COCCN(C(=O)c1ccc(N2C(=O)c3ccccc3C2=O)cc1)c1c(N)n(CC(C)C)c(=O)[nH]c1=O,0,0,60,-,0,-,51
O=C(/C=C/c1cccnc1)c1ccccc1O,0,0,51.5,0,0,0,50.5
Cc1c([N+](=O)[O-])cnc(Sc2ccccc2)c1[N+](=O)[O-],0,0,75,0,0,0,73
CC1CCC(NC(=O)CCS(=O)(=O)c2ccc3c(c2)CCN3C(=O)C2CC2)CC1 (stereo not drawn),0,0,0,0,0,0,-
CCCOc1ccc(C(=O)N(CC(C)C)c2c(N)n(Cc3ccccc3)c(=O)[nH]c2=O)cc1,0,0,0,0,-,0,-
Cc1sc(NC(=O)c2cccs2)c(C(N)=O)c1C,0,0,51,0,0,0,67
COc1ccc(COn2c(=O)c(C)[n+]([O-])c3ccccc32)cc1OC,0,0,89,0,0,0,0
Cc1ccc(C(=O)N2CCN(Cc3ccc4c(c3)OCO4)CC2)o1,0,0,0,0,0,0,-
c1ccc(-c2cc3c(ccc4nonc43)nn2)cc1,0,0,0,0,0,0,-
COc1ccc(Cl)cc1C(=O)NCC(=O)OCc1ccccc1,0,0,0,-,0,0,-
O=C1N2CCCc3cccc(c32)C12Nc1ccccc1S2 (stereo not drawn),-,-,-,0,-,0,-

# Screens as filed in PubChem BioAssay.
